Assay outcomes deposited in PubChem BioAssay by several laboratories.
This is a sample that favours compounds with a hit; in the whole collection about 27% have one here.
CYP2C19 act = human CYP2C19 activators, primary screen, biochemical, luminescence; Cytochrome P450 2C19 (Homo sapiens), P33261; recombinant CYP2C19, luciferin-H EGE luminescence; hits give high values; 0 = fully inhibited enzyme, 1 = untreated enzyme; activation factor at 5 µM; 96,000 tested, under 10 active;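 active means activation factor of at least 2 at 5 µM in the primary screen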
CYP2C9 inh = blockers of cytochrome P450 2C9 activity – biochemical, luminescence, ADME assay, primary screen; P11712; CYP2C9 Supersomes, luciferin-H conversion; inhibition, % at 5 µM; actives 20% (n = 96,000); AID 777, 2007;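 active means blocking of liver enzyme CYP2C9 beyond about 50% at 5 µM, limit read from the data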
Target sequence (P11712 whole entry, looked up): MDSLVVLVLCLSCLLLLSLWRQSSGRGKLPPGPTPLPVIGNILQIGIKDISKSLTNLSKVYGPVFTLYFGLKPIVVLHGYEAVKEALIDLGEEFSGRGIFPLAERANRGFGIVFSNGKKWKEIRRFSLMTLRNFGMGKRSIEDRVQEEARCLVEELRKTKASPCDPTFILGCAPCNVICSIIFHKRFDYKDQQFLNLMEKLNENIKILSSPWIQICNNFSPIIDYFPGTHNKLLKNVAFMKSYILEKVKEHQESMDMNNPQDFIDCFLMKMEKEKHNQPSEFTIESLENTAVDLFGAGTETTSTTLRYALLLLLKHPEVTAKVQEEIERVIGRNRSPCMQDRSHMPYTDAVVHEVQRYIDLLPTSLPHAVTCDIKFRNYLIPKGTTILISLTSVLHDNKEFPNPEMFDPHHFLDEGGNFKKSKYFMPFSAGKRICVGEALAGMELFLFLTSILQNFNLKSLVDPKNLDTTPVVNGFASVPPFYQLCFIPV
CYP2C19 inhib = blockers of cytochrome P450 2C19 activity – biochemical, luminescence, ADME assay, primary screen; P33261; CYP2C19 Supersomes, luciferin-H EGE luminescence, 30 min; inhibition, % at 5 µM; actives 21% (n = 96,000); AID 778, 2007;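 active means CYP2C19 inhibition above a set limit at 5 µM in the primary screen, cut at about 50% in these data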
CYP2C9 activ = human CYP2C9 activators, primary screen, biochemical, luminescence | recombinant CYP2C9, luciferin-H conversion; hits give high values; factor 1 = untreated enzyme, 0 = blocked | actives 1.4% (n = 96,000) | AID 1024, 2008 | activation factor at 5 µM;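 active means activation factor of 2 or more for CYP2C9 at a 5 µM dose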
Cav3 T inh = Cav3.2 calcium influx blockers – cell-based, Fluo-4 calcium fluorescence, FDSS, MLSMR library, primary screen | Cav3.2-expressing cells; hits give low values | B-score at 10 µM | actives 4% (n = 100,000) | AID 449739, 2010;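 active means single-dose well whose peak fluorescence ratio is a statistical outlier from its plate by either plate-standardised score or position-corrected B-score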
Of the large screens only hits and unclear results are named; the others gave an inactive call.

O=C(c1ccc(CS(=O)(=O)c2cccc(C(F)(F)F)c2)o1)N1CCN(c2ccccn2)CC1	CYP2C9 inh 60, CYP2C19 inhib 54
O=C(CSc1nc2ccccc2c(=O)n1NC(=O)c1ccccc1)c1ccccc1	CYP2C9 inh 85.5
Cc1ccccc1-c1nnc(-c2ccccc2)o1	none
Cc1cc(Cl)c(S(=O)(=O)N2CCN(c3ccc(F)cc3)CC2)cc1OCC(=O)NC1CCCCC1	CYP2C9 inh 96, CYP2C19 inhib 83, Cav3 T inh -5.2
Cn1c(=O)c2c(SCc3cccnc3)nc(C3CC3)nc2n(C)c1=O	CYP2C9 inh 57, CYP2C19 inhib 88
O=C(Nc1nc(-c2ccc3c(c2)OCCO3)cs1)c1ccc(S(=O)(=O)N2CCCCC2)cc1	none
CCOC(=O)c1sc2ncnc(N3CCN(c4ccc(OC)cc4)CC3)c2c1C	none
CC1=C(C(=O)OCC(C)C)C23C(=O)c4ccccc4C2(O1)OC(N)=C3C#N (stereo not given)	CYP2C9 inh 68, CYP2C19 inhib 86
CCOC(=O)C1CCN(c2c(NCCN3CCN(c4ccccc4)CC3)c(=O)c2=O)CC1	none
CCOc1ccc(S(=O)(=O)Nc2ccc(S(=O)(=O)N3CCCC3)cc2)cc1	CYP2C9 inh 94, CYP2C19 inhib 85 (no result: Cav3 T inh)
CC(=O)c1cccc(NC(=O)C2CC(c3ccc(F)cc3)=NO2)c1 (stereo not given)	CYP2C19 inhib 68
Cn1c(=O)c2c(nc(SCC(=O)OCc3ccccc3)n2C)n(C)c1=O	CYP2C9 inh 80
Cc1cccc(N2CCN(C(=O)Cn3c(=O)[nH]c4ccsc4c3=O)CC2C)c1 (stereo not given)	CYP2C19 inhib 59
O=c1c2cc(Br)ccc2[nH]c(=S)n1Cc1cccnc1	none (no result: Cav3 T inh)
CCN(CC)C(=O)C(Sc1ccccc1)c1ccccc1 (stereo not given)	CYP2C19 inhib 90
CCOC(=O)c1cccc(NC(=O)CCn2cccc2)c1	none
Cc1ccc2cc(CN(CCCO)S(=O)(=O)c3cccc4nsnc34)c(=O)[nH]c2c1	CYP2C9 inh 100 (no result: Cav3 T inh)
CCn1c(SCC(=O)NCc2ccco2)nc2cccnc21	none
CCOC(=O)CCS(=O)(=O)c1nc(-c2ccccc2)cc(C(F)(F)F)n1	none
C=CCn1c(SCC(=O)Nc2sccc2C(N)=O)nc2ccc(Cl)cc2c1=O	none
Cc1ccc(NS(=O)(=O)c2cc(C(=O)N3CCN(C)CC3)ccc2C)cc1	none
CCOC(=O)CNC(=O)c1ccccc1Br	none
Cc1ccc(S(=O)(=O)N2CCC(C(=O)NCc3ccncc3)CC2)cc1	CYP2C9 inh 99.0, CYP2C19 inhib 83.6
Cc1cc(N2C(=O)CC(N3CCN(C(c4ccccc4)c4ccccc4)CC3)C2=O)no1 (stereo not given)	CYP2C9 inh 97.8, CYP2C19 inhib 78.3
CCCC(=O)Nc1ccccc1NC(=O)CN(C)S(=O)(=O)c1ccc(C)cc1	none
CC(C)c1cc(C(N)=O)c(NC(=O)C2CCC2)s1	CYP2C9 inh 55, CYP2C19 inhib 57
COC(=O)c1ccc(C)c(NC(=O)CCSc2ccc(Cl)cc2)c1	none (no result: Cav3 T inh)
Cc1cccc(C)c1-n1nnnc1S(=O)(=O)Cc1ccccc1Cl	CYP2C9 inh 83.3
C/C(=N\NC(=O)c1cccc(S(=O)(=O)Nc2ccccc2Cl)c1)c1ccc(-n2ccnc2)cc1	CYP2C9 inh 100.0, CYP2C19 inhib 99.1
CC1CCCCN1S(=O)(=O)c1ccc(S(=O)(=O)N(Cc2ccccc2)Cc2ccco2)cc1 (stereo not given)	none (no result: CYP2C19 act, CYP2C9 inh, CYP2C19 inhib, CYP2C9 activ)
CN(C)c1ccc(C(=O)C(O)c2ccc(C(C)(C)C)cc2)cc1 (stereo not given)	none
CC(C)c1nnc(NC(=O)C2c3ccccc3Oc3ccccc32)s1	none
CC(C)C(=O)Nc1cc(=O)[nH]c2ncnn12	none
CCCC1CCC(C(=O)Nn2cnc3ccccc3c2=O)CC1 (stereo not given)	CYP2C9 inh 56, CYP2C19 inhib 58
O=C(NCc1ccccc1)C12CC3CC(CC(C3)C1)C2	none
Cc1ccc(S(=O)(=O)Nn2c(C)ccc2C)cc1	CYP2C19 inhib 63.8
Cn1cccc1Cc1nnc(SCC(=O)N2CCc3ccccc32)n1CCc1ccccc1	Cav3 T inh -8.7
CC(=O)Nc1ccccc1N(C)S(=O)(=O)c1ccc(C)cc1	none
O=C(CCN1CCN(c2ccccc2F)CC1)c1ccc(Br)cc1	CYP2C19 inhib 50
C#CCNC(=O)C1=C[C@H](c2ccc(C(F)(F)F)cc2)[C@@H](CCCO)[C@H](OCC)O1	none (no result: CYP2C19 act, CYP2C9 inh, CYP2C19 inhib, CYP2C9 activ)
Cc1cccc(N2C(=O)c3cccc4c(N(C)CCO)ccc(c34)C2=O)c1	none (no result: Cav3 T inh)
Cc1cc(C)nc(SCc2nnc(SCC(=O)N3CCCc4ccccc43)o2)n1	CYP2C19 inhib 80.2
CCN(CC)S(=O)(=O)c1ccc(-c2nnc(SCC(=O)c3ccc(OC)cc3)o2)cc1	none
COCCn1nnnc1CN(CCc1ccccc1)Cc1cc2ccc(C)cc2[nH]c1=O	none
CCC(=O)NCCc1nc2cc(NC(=O)c3ccccc3OC)ccc2n1C	none
Cc1nn(C)c(C)c1S(=O)(=O)N(CC(=O)NCc1ccco1)c1ccc(C(C)C)cc1	none (no result: CYP2C19 act, CYP2C9 inh, CYP2C19 inhib, CYP2C9 activ)
Cc1ccc(S(=O)(=O)N(C)CC(=O)NC2CC(C)(C)NC(C)(C)C2)cc1	none
O=C(Nc1nc(-c2ccc(S(=O)(=O)N3CCCCCC3)cc2)cs1)c1ccccc1	CYP2C9 inh 72
CC(Cc1ccccc1)C(=O)NCc1ccncc1 (stereo not given)	none (no result: CYP2C19 act, CYP2C9 inh, CYP2C19 inhib, CYP2C9 activ)
Cn1c(SCC(=O)N/N=C/C=C\c2ccco2)nc2ccccc21	none
O=C(c1cccs1)N1CCc2ccccc21	none
COc1ccc(N(CC(=O)Nc2nccs2)S(=O)(=O)c2c(C)nn(C)c2C)cc1	CYP2C9 inh 64, CYP2C19 inhib 58
CCCCN(C)C/C(O)=C(\C#N)c1nc(-c2ccccc2)cs1	none
Clc1ccc(Nc2nc(-c3cccnc3)cs2)cc1	CYP2C19 inhib 83
Cc1n[nH]c(C)c1S(=O)(=O)N1CCCC(C(=O)Nc2ccc3c(c2)OCCO3)C1 (stereo not given)	none
COc1cccc(C2C(C#N)=C(N)OC(C(C)(C)C)=C2C#N)c1 (stereo not given)	CYP2C9 inh 94.0, CYP2C19 inhib 84.9
CN(CC(=O)N1CCCc2c1c(=O)oc1ccc(O)cc21)Cc1ccccc1	CYP2C9 inh 66.7, CYP2C19 inhib 96.1
NC(=O)COC(=O)C(Cc1ccccc1)NS(=O)(=O)c1ccccc1F (stereo not given)	CYP2C19 inhib 58.4
O=C(CC1CCCC1)Nc1nc2ccccc2[nH]1	none
COc1ccc(OC)c(Nc2nc(-c3sc(NC(=O)c4ccccc4)nc3C)cs2)c1	none
